# Bioassay records (PubChem)
# FLuc counter: qHTS profiling assay for firefly luciferase inhibitor/activator using purifed enzyme and Km concentrations of substrates (counterscreen for miR-21 project) | Luciferin 4-monooxygenase (Photinus pyralis), P08659 | purified FLuc, Km substrates, luminescence inhibition | Potency, µM (series often up to 57.5 µM), for inactives: at the top dose activity change, negative = inhibition, hits mostly inhibitors | 360,000 tested, 6.9% active;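 note: plate controls were vehicle for no effect and reference inhibitor for full effect; nearly all actives have a fitted effect of over 55% in size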
# Target sequence (P08659 whole entry, looked up): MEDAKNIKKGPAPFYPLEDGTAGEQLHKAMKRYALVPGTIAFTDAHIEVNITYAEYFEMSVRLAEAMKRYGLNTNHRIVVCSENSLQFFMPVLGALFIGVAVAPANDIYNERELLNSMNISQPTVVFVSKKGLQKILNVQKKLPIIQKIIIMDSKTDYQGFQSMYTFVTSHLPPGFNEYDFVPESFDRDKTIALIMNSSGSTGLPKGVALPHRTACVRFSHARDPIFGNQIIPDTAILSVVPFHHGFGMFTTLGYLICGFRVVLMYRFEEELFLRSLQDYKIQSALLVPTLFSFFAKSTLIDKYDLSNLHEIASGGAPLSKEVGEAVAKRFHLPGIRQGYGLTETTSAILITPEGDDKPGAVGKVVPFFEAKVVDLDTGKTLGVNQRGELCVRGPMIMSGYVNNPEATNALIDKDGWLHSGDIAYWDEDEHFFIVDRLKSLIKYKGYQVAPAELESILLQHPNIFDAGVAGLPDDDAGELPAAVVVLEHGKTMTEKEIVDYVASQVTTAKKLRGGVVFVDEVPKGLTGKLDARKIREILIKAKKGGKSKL
#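 Biochemical qHTS of compounds, final roughly 60 µM downward over six points, against 10 nM purified firefly luciferase using Km concentrations of substrates (10 uM D-luciferin, 10 uM ATP) in Tris acetate pH 7.5 buffer; luminescence output.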
# Luc counter: Counterscreen for Luciferase (Kinase-Glo TM) Inhibition. 200,000 tested, 0.28% active. Potency, µM (doses to about 38.3 µM), inactives show at the top dose activity change, negative = inhibition, actives largely listed as inhibitors. AID 1379, 2008. Luciferin 4-monooxygenase (Photuris pensylvanica), Q27757. Kinase-Glo luciferase, ATP luminescence, 8 min; note: % is set by controls: 0 for no effect and ±100 for the full control effect; nearly all actives have a fitted effect of over 60% in size
#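 Substrate mix (final 50 mM imidazole pH 7.2, 50 mM KCl, 7 mM MgCl2, 10 uM ATP, 0.01% Tween 20, 0.05% BSA) plus pin-tool compound, then Kinase-Glo detection mix; 8 min ambient, luminescence read.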
# SMN2 splice enh: qHTS Assay for Enhancers of SMN2 Splice Variant Expression | 210,000 tested, 2.8% active | HEK293 SMN2-luciferase splicing reporter, luminescence, 30-36 h | Potency, µM (titrated, usually from 46.1 µM), for inactives: at the highest dose activity change, positive = activation, hits mostly activators | AID 1458, 2008; note: % of control where 0% means no effect; nearly all actives have a fitted effect of over 55% in size
#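 HEK293 cells carry an SMN2 minigene-luciferase reporter in which exon 7 inclusion puts luciferase in frame. Cells were seeded at 2000 cells/well, attached for 10-12 hours, then exposed to compounds for 30-36 hours at 37C before ONE-Glo luminescence.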
# Rab9 prom act: qHTS Assay for Rab9 Promoter Activators | Huh7 Rab9 promoter-luciferase reporter, luminescence, 24 h | Potency, µM (titrated, usually from 9.22 µM), without a hit: at the highest dose activation, negative = inhibition, usual class: activators | 320,000 tested, 2.8% active; note: % of control where 0% means no effect; nearly all actives have a fitted effect of over 60% in size
#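 Measured in stably transfected Huh7 cells bearing a Rab9 promoter–luciferase construct: 24 h compound treatment at 37 °C, followed by luminescence detection.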
# ELG1 genotoxic: qHTS screen for small molecules that induce genotoxicity in human embryonic kidney (HEK293T) cells expressing luciferase-tagged ELG1; HEK293T ELG1-luciferase reporter, luminescence, 16 h; Potency, µM (series often up to 46 µM), inactives show top-dose activity change, positive = activation, hits mostly activators; 330,000 tested, 1.3% active; AID 504466, 2011; note: % of control where 0% means no effect; nearly all actives have a fitted effect of over 60% in size
#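 After overnight (16 hr) compound treatment at 37 °C, ELG1-luciferase HEK293T cells were lysed with ONE-Glo; luminescence quantified 30 min later at room temperature.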
# NPC1 prom act: qHTS Assay for NPC1 Promoter Activators; 320,000 tested, 2.4% active; Huh7 NPC1 promoter luciferase reporter, 24 h; Potency, µM (highest dose often 9.22 µM), inactives show at the top dose activation, actives largely listed as activators; note: % of control where 0% means no effect; nearly all actives have a fitted effect of over 60% in size
#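 Luminescence read-out of NPC1 promoter-driven luciferase in stably transfected Huh7 cells; compounds delivered in DMSO and left 24 h at 37C, 5% CO2, qHTS titration format.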
# Starred values were filed as active, the others as inactive; ? = inconclusive; · = no result given; [ ] = another dose, or the depositor's remark. The list is not random: actives were taken first. Their share in the collection is about 7.5%. Calls come from the whole dose curve; as a rule, active = well fitted curve in the direction sought with a large enough effect; inconclusive = small, poorly fitted or top-dose-only effect, or another doubt; inactive = no such curve, though single readings can be large; an effect the other way counts as inactive or inconclusive. Potency is the fitted concentration of half-maximal effect.
SMILES,FLuc counter,Luc counter,SMN2 splice enh,Rab9 prom act,ELG1 genotoxic,NPC1 prom act
O=C(Nc1ccccc1)Nc1ccccn1,12µM*,-2.8%,14.1µM*,?,?,?
O=C(c1ccc(NC(=O)C(c2ccccc2)c2ccccc2)cc1)c1ccc(C(=O)O)c(C(=O)O)c1,-8.4%,·,·,7.7%,2.8%,-0.6%
CCN(CC)S(=O)(=O)c1ccc(C)c(C(=O)Oc2cccc(-c3cnc4ccccc4n3)c2)c1,-0.2%,2.0%,17.8µM*,?,15.0%,?
Cc1c(N=Cc2ccc(Cl)o2)c(=O)n(-c2ccccc2)n1C,-4.0%,-6.3%,7.4%,2.2%,1.3%,0.5%
CCCCOc1ccc(CNC(=O)c2cnc3sc(N4CCCCCC4)nn3c2=O)cc1,6.8%,·,·,·,·,·
CC(=O)c1cccc(NC(=O)COC(=O)COc2ccccc2C)c1,-8.3%,-0.2%,4.5%,-3.0%,0.2%,-3.0%
CC(=Nc1ccccc1)c1sc2ccccc2c1O,1.51µM*,-16.3%,11.2µM*,?,2.91µM*,16.8%
Cc1cc(C)n2nc(C(=O)Nc3ccc4c(c3)OCO4)cc2n1,4.78µM*,-13.2%,7.94µM*,3.16µM*,2.06µM*,1.26µM*
Cc1nn2c(=O)cc(COC(=O)c3ccccc3NC(=O)c3cccs3)nc2s1,-1.1%,·,·,·,·,·
CCOC(=O)C(C)Sc1ncnc2c1nnn2-c1ccc(F)cc1 (centres undefined),12µM*,-3.8%,16.6%,?,17.4%,?
O=C(Nc1nc(-c2cccs2)cs1)c1ccc(S(=O)(=O)N2CCCCC2)cc1,9.9%,-1.9%,-84.3%,-11.8%,2.9%,-6.7%
COc1ccc(NC(=O)Cn2c(=O)n(CC3CCCO3)c(=O)c3ccccc32)cc1 (centres undefined),4.2%,·,1.4%,·,·,·
CC(C)(C)c1ccc(C(=O)NCC(=O)OCC(=O)Nc2nc(-c3ccc(F)cc3)cs2)cc1,13.5µM*,-0.3%,16.8%,18.2%,8.2%,15.9%
Cc1ccc(CCNS(=O)(=O)c2ccc3c(c2)C(C(C)C)C(=O)N3)cc1 (centres undefined),1.5%,·,·,·,·,·
O=C(NNC(=S)NC1CCCCC1)c1ccccc1O,?,4.0%,-47.7%,16.7%,-19.8%,7.5%
O=C(O)c1cc(-c2cc(C(=O)O)c3ccccc3n2)nc2ccccc12,?,·,·,-2.0%,-1.3%,0.1%
Cc1nn(CC(=O)c2ccccc2Cl)c(C)c1[N+](=O)[O-],10.7µM*,-15.1%,?,3.98µM*,14.6µM*,?
Cn1cc([N+](=O)[O-])c(C(=O)Nc2ccc(C3CCCCC3)cc2)n1,10.7µM*,-2.1%,·,?,13.7%,13.8%
CC1=C(C)CC(C(=O)NNC(=O)c2ccccc2)C(C(=O)O)C1 (centres undefined),-1.2%,-1.1%,2.3%,0.3%,2.6%,6.1%
COC(=O)C1=C(O)/C(=C\c2ccc(OCC(=O)Nc3ccccc3)cc2)N=C1C,23.9µM*,·,·,-2.0%,2.9%,-2.0%
C/C(=N\NC(=O)c1cc(-c2ccc(C)s2)[nH]n1)c1ccco1,21.3µM*,-7.4%,11.2µM*,27.9%,14.1%,23.0%
Cn1nccc1C(=O)Nc1sc2c(c1C(N)=O)CCCC2,9.53µM*,-1.5%,5.0%,?,?,25.2%
C/C(=N/O)c1ccccn1,-0.1%,3.2%,7.4%,-3.3%,-2.4%,2.1%
COc1ccc(CNc2ccc3c(c2)nc(C)n3C)cc1,9.53µM*,-3.3%,11.2µM*,1.41µM*,?,2.51µM*
COCCN(C(=O)CSc1n[nH]c(-c2ccc(OC)cc2)n1)c1c(N)n(Cc2ccccc2)c(=O)[nH]c1=O,?,·,·,-7.9%,3.2%,-0.6%
